From PubChem
TIM10 inh: TIM10 yeast growth inhibition; 330,000 tested, 1.4% active; inhibition, % at 10 µM; S. cerevisiae TIM10 strain growth, BacTiter-Glo luminescence, 24 h;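 active means inhibition of 40% or more at the single tested concentration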;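 further: wild-type TIM10 isogenic control strain grown at permissive 25 °C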
SKKanGAS inh: SKKanGAS growth inhibition; inhibition, % at 7.5 µM; 300,000 tested, 1.3% active; S. pyogenes SKKanGAS, kanamycin growth, BacTiter-Glo, 6 h;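 active means mean replicate score, as percent of positive control median, at least 50; inconclusive means mean below 50 but one replicate at or above 50; inactive means mean and every replicate below 50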;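 further: strain carries kanamycin resistance gene driven by streptokinase promoter and grows in 40 µg/ml kanamycin; loss of luminescence reflects streptokinase promoter inhibition or plain growth inhibition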
NLRP3 yeast inh: NALP3 inhibition in yeast | inhibition, % at 10 µM | 330,000 tested, 0.39% active | Yeast reconstituted NLRP3/ASC/caspase-1, beta-gal luminescence, 24 h;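 active means inhibition of 50% or more; inactive means inhibition below 50%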
tim10-1 inh: growth inhibitors of tim10-1 mutant yeast | S. cerevisiae tim10-1 ts strain growth, BacTiter-Glo, 24 h | inhibition, % at 20 µM | 330,000 tested, 2.2% active | AID 463190;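 active means inhibition of at least 40%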;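 further: mutant grown at 25 °C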
PfHsp90 set2: growth inhibition of yeast expressing Plasmodium Hsp90; S. cerevisiae expressing PfHsp90, BacTiter-Glo ATP, 48 h; yeast lacking PDR1 and PDR3 efflux regulators; inhibition, % at 9.4 µM; 310,000 tested, 0.32% active; AID 504621;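 active means every replicate shows inhibition above about 80%, whatever the replicate mean, limit read from the data; inconclusive means mean inhibition reaches the set limit but some replicate falls short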
tim23-1 inh: inhibits growth of tim23-1 mutant yeast. inhibition, % at 20 µM. S. cerevisiae tim23-1 growth, BacTiter-Glo luminescence, 24 h. 330,000 tested, 1.3% active;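 active means growth inhibition of the mutant yeast at or above 50%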;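 further: temperature-sensitive mutant grown at 25 °C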
TIM10 conf: TIM10 yeast growth inhibition, confirmed; shares compounds with TIM10 inh; S. cerevisiae tim10 strain growth, BacTiter-Glo luminescence, 24 h; inhibition, % at 10 µM; 4,600 tested, 63% active;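 active means inhibition of yeast growth at or above a set limit in either of two replicates at 10 µM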; further: this counterscreen used the strain with wild-type TIM10
Each line names hits and unclear results; the compound was inactive in the other large screens (follow-up assays come after a bar, where shown). Most compounds without a hit are left out; they make up all but 4.5% or so of the library.

COC(=O)c1ccc(C(=O)N(Cc2ccccc2)c2ccccc2)cc1	TIM10 inh 46 | TIM10 conf inactive
Cc1ccc(CN2CCN(/N=C\C(Br)=C\c3ccccc3)CC2)cc1	TIM10 inh 44 | TIM10 conf inactive
COc1ccccc1NS(=O)(=O)c1ccc(NC(=O)N2CCCCC2)cc1	none
Cc1c(C(=O)O)sc2ncn(C)c(=O)c12	none
Cc1ccccc1NCC(=O)N/N=C/c1c[nH]c2ccccc12	TIM10 inh 47 | TIM10 conf inactive
COc1cccc(-c2cc(=O)c3cc(NC(=O)c4ccc(N(C)C)cc4)ccc3[nH]2)c1	TIM10 inh 67 (no result: PfHsp90 set2) | TIM10 conf inactive
O=c1[nH]cnc2c1ncn2-c1ccc(N(CCO)CCO)cc1	none (no result: TIM10 inh, SKKanGAS inh, NLRP3 yeast inh, tim10-1 inh, tim23-1 inh)
O=C1C=C(c2ccc3[nH]ccc3c2)CCC1	none
O=C(c1cccc(C(F)(F)F)c1)C1CCCN(C(=O)c2cc(C3CC3)[nH]n2)C1 (configuration not stated)	none
COC(=O)c1ccc(NC(=S)N2CCN(Cc3ccc(Cl)cc3)CC2)cc1	TIM10 inh 49 | TIM10 conf 36
O=C(N/N=C(\CC(=O)c1cccs1)C(F)(F)F)c1ccncc1	none
CSc1nc2sc3c(c2c(=S)[nH]1)CC(C)(C)OC3	TIM10 inh 43.2 | TIM10 conf 44.5
Cc1[nH]n(-c2ccc([N+](=O)[O-])cc2)c(=O)c1C=NCCc1c(C)[nH]c2ccccc12	TIM10 inh 45 | TIM10 conf inactive
COc1cc(OC)c(S(=O)(=O)N2CCOCC2)cc1S(=O)(=O)N1CCOCC1	none
COC(=O)C1CN(C(=O)COc2ccc(Cl)cc2C)c2ccccc2O1 (configuration not stated)	none
CCCCN1/C(=C/c2cccc[n+]2C)Sc2cc(NC(C)=O)ccc21	none
Cc1c(C(C)CCCO)oc(=O)c2c1Oc1c(C)c(C(C)C[C@H](C)O)oc(=O)c1C2 (some centres not stated)	none (no result: SKKanGAS inh)
Cc1nc(SC2CC(=O)N(c3ccccc3)C2=O)nc2c1CCCC2 (configuration not stated)	none
Cc1ccccc1C(=O)NC1CCCCCCC1	none
OC1(Cc2cc(-c3ccccc3)no2)CCN(CCCc2ccccc2)CC1	none
CC(C)[C@H](NC(=O)c1ccc([N+](=O)[O-])cc1Cl)C(=O)N1CCN(C/C=C/c2ccccc2)CC1	none (no result: SKKanGAS inh)
O=C(N/N=C/c1ccccc1C(=O)O)c1ccccc1Br	none (no result: PfHsp90 set2)
O=[N+]([O-])c1ccc(N2N=C(c3ccccc3)CC2c2ccccc2O)cc1 (configuration not stated)	TIM10 inh 42, SKKanGAS inh 98, PfHsp90 set2 108 | TIM10 conf 60
O=C(O/N=C1/CCCc2occc21)c1ccc(Cl)cc1Cl	TIM10 inh 44.2 | TIM10 conf 38.1
CCN(CC)c1ccc2cc(/C(N)=N/NC(=O)c3cccs3)c(=O)oc2c1	TIM10 inh 47.1 (no result: PfHsp90 set2) | TIM10 conf 36.8
CCCc1nc2oc3cc(OC)ccc3c(=O)c2c(=O)n1CCc1ccccc1	none
O=C(/C=C/c1cccc([N+](=O)[O-])c1)OCC1CCCO1 (configuration not stated)	none
CCn1c(O)c(C=NCc2cccs2)c(=O)n(CC)c1=S	TIM10 inh 41.7 | TIM10 conf inactive
COc1ccccc1C(=O)Oc1ccccc1C(=O)Nc1ccccc1	TIM10 inh 40.8 | TIM10 conf inactive
CN(C(=O)c1cccc(NC(=O)Cc2ccc(NC(=O)C3CCCN(C(=O)c4ccccc4)C3)cc2)c1)C1CCCC1 (configuration not stated)	none (no result: TIM10 inh, SKKanGAS inh, NLRP3 yeast inh, tim10-1 inh, tim23-1 inh)
COc1ccc(NC(=O)c2ccccc2C)cc1	TIM10 inh 85.1 | TIM10 conf inactive
O=C(COc1cccnc1[N+](=O)[O-])Nc1ccc(F)cc1	none (no result: SKKanGAS inh)
CC1/C(=N/O)CC(c2ccccc2)N(C)C1c1ccccc1 (configuration not stated)	TIM10 inh 52 | TIM10 conf 55
Cc1ccc(/C=N/n2c(COc3ccccc3)n[nH]c2=S)s1	TIM10 inh 48.0 | TIM10 conf 43.5
COc1ccc2nc(NC(=O)C3CCN(C(=O)c4ccco4)CC3)sc2c1	none
CC(C)COP(=O)(c1ccc(N(C)C)cc1)C(O)c1ccc(Br)cc1 (configuration not stated)	TIM10 inh 42 | TIM10 conf 35
Cc1ccc(S(=O)(=O)/N=C(/NC(=S)Nc2ccccc2)c2ccccc2)cc1	TIM10 inh 46 | TIM10 conf inactive
CC(NS(=O)(=O)CCNC(=O)c1ccccc1)c1ccccc1 (configuration not stated)	none (no result: PfHsp90 set2)
CCCC(=O)Nc1ccc(NC(=O)c2cccs2)cn1	TIM10 inh 40 | TIM10 conf inactive
COCCN(Cc1ccccc1)C(=S)Nc1ccc(Cl)cc1	TIM10 inh 41 | TIM10 conf 40
Cc1c(Cc2ccccc2)c(=O)oc2cc(OCC(=O)N3CCC(C(=O)O)CC3)ccc12	none
CCOc1ccc(NC(=S)Nc2cc(OC)c(Cl)cc2OC)cc1	TIM10 inh 40.3 | TIM10 conf inactive
CCCCc1ccc(NC(=S)NCCc2ccc(F)cc2)cc1	TIM10 inh 42, SKKanGAS inh inconclusive (no result: PfHsp90 set2) | TIM10 conf inactive
CSc1ccc(S(=O)(=O)Nc2ccc3c4c(cccc24)CC3)cc1	TIM10 inh 41.9 (no result: PfHsp90 set2) | TIM10 conf inactive
CC1Cc2ccccc2N1C1=NS(=O)(=O)c2ccccc21 (configuration not stated)	TIM10 inh 41.8 | TIM10 conf inactive
COc1ccccc1NC(=O)C1CCCCN1S(=O)(=O)c1ccc(F)cc1 (configuration not stated)	none
CSC(=NS(=O)(=O)c1ccc(N)cc1)NS(=O)(=O)c1cccs1	none (no result: TIM10 inh, SKKanGAS inh, NLRP3 yeast inh, tim10-1 inh, tim23-1 inh)
O=C(Nc1ccc2oc(-c3ccncc3)nc2c1)c1ccccc1	TIM10 inh 44.5 | TIM10 conf inactive
Cc1ccc(-n2nc3c(=O)n(CC(=O)NC4CCCCC4)nc(C)c3c2C)cc1	none
c1ccc2c(c1)c1ccccc1n1c(-c3ccc4c(c3)OCO4)nnc21	TIM10 inh 68 | TIM10 conf inactive
Cc1cc(-c2nnc(SCC(=O)Nc3ccccc3)n2C)no1	TIM10 inh 54 | TIM10 conf inactive
COc1ccc2c(c1)C(c1ccccc1)NC(=O)C2 (configuration not stated)	none
CN(CCC(=O)Nc1ccc(Cl)cc1)Cc1ccccc1	none
COc1ccccc1NC(=O)c1ccc2c(c1)N(CC#N)C(=O)C(C)(C)O2	none
CN(C(=O)c1ccc(NC(=O)Cc2ccc(NC(=O)C3CCCN(C(=O)C4CC4)C3)cc2)cc1)C1CCCC1 (configuration not stated)	none (no result: TIM10 inh, SKKanGAS inh, NLRP3 yeast inh, tim10-1 inh, tim23-1 inh)
Cc1c(NC(=O)C(C)OC(=O)c2ccc(NC(=O)CC#N)cc2)c(=O)n(-c2ccccc2)n1C (configuration not stated)	none
O=C(CSc1nc2ccccc2o1)c1cc2ccccc2oc1=O	none (no result: SKKanGAS inh)
CCN(CC)S(=O)(=O)c1ccc(OC)c(NS(=O)(=O)Cc2ccccc2)c1	none
